PubChem BioAssay AID1159580 (chemical genetic matrix, 2015)
Where “and” joins values, the source holds several entries; their conditions need not be identical. Equal entries are not always repeated. Out of some 5,500 compounds screened, about 2,000 (36%) were called active. Inconclusive results (about 18%) are left out. Rule as the data show it: active = normalized growth mostly below about 0.91 (no sharp cut-off); inconclusive = no clear call, values can overlap the other calls; inactive = mostly above about 0.92. This is one part of the list.

Assay: chemical genetic growth profiling, strain panel (AID 1159580);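 also: tested at 20 µM; growth read once vehicle control cultures reached saturation at 30 °C; 1 = growth at the plate median or of vehicle wells; lower values mean less growth of the strain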
Details: S. cerevisiae deletion strains, growth OD

Which results are given for `O=c1c(O)c(-c2ccccc2)oc2ccccc12`?
normalized growth (locus YAL013W, strain DEP1, stronger effect = lower value): 0.993 (inactive); normalized growth (locus YAL021C, strain ccr4, stronger effect = lower value): 0.424 (active); normalized growth (locus YAL026C, strain drs2, stronger effect = lower value): 0.17 (active); normalized growth (locus YAL030W, strain snc1, stronger effect = lower value): 0.68 (active); normalized growth (locus YBL061C, strain skt5, stronger effect = lower value): 0.578 (active); normalized growth (locus YBR009C, strain hhf1, stronger effect = lower value): 0.61 (active); normalized growth (locus YBR021W, strain FUR4, stronger effect = lower value): 1.01 (inactive); normalized growth (locus YBR023C, strain chs3, stronger effect = lower value): 0.363 (active); normalized growth (locus YBR171W, strain sec66, stronger effect = lower value): 0.815 (active); normalized growth (locus YBR229C, strain ROT2, stronger effect = lower value): 0.963 (inactive); normalized growth (locus YBR231C, strain swc5, stronger effect = lower value): 0.418 (active); normalized growth (locus YBR279W, strain paf1, stronger effect = lower value): 0.447 (active); normalized growth (locus YCL011C, strain gbp2, stronger effect = lower value): 0.51 (active); normalized growth (locus YCL016C, strain dcc1, stronger effect = lower value): 0.628 (active); normalized growth (locus YCL029C, strain bik1, stronger effect = lower value): 0.983 (inactive); normalized growth (locus YCL061C, strain MRC1, stronger effect = lower value): 0.527 (active); normalized growth (locus YCL069W, strain vba3, stronger effect = lower value): 0.47 (active); normalized growth (locus YCR088W, strain abp1, stronger effect = lower value): 0.654 (active); normalized growth (locus YDL005C, strain med2, stronger effect = lower value): 0.855 (active); normalized growth (locus YDL035C, strain GPR1, stronger effect = lower value): 0.985 (inactive); normalized growth (locus YDL040C, strain nat1, stronger effect = lower value): 0.794 (active); normalized growth (locus YDL074C, strain BRE1, stronger effect = lower value): 1.01 (inactive); normalized growth (locus YDL101C, strain DUN1, stronger effect = lower value): 0.997 (inactive); normalized growth (locus YDL185W, strain tfp1, stronger effect = lower value): 0.974 (inactive); normalized growth (locus YDL192W, strain arf1, stronger effect = lower value): 1 (inactive); normalized growth (locus YDR001C, strain nth1, stronger effect = lower value): 0.651 (active); normalized growth (locus YDR069C, strain doa4, stronger effect = lower value): 0.302 (active); normalized growth (locus YDR101C, strain arx1, stronger effect = lower value): 1.03 (inactive); normalized growth (locus YDR137W, strain rgp1, stronger effect = lower value): 0.363 (active); normalized growth (locus YDR150W, strain NUM1, stronger effect = lower value): 0.993 (inactive); normalized growth (locus YDR159W, strain sac3, stronger effect = lower value): 0.929 (inactive); normalized growth (locus YDR162C, strain NBP2, stronger effect = lower value): 0.981 (inactive); normalized growth (locus YDR195W, strain ref2): 1.17 [resistant] (active); normalized growth (locus YDR297W, strain sur2, stronger effect = lower value): 0.709 (active); normalized growth (locus YDR318W, strain mcm21, stronger effect = lower value): 0.963 (inactive); normalized growth (locus YDR334W, strain swr1, stronger effect = lower value): 0.347 (active); normalized growth (locus YDR335W, strain msn5, stronger effect = lower value): 0.608 (active); normalized growth (locus YDR388W, stronger effect = lower value): 0.994 (inactive); normalized growth (locus YDR392W, strain spt3, stronger effect = lower value): 0.135 (active); normalized growth (locus YDR502C, strain sam2, stronger effect = lower value): 1.01 (inactive); normalized growth (locus YEL003W, strain gim4, stronger effect = lower value): 0.595 (active); normalized growth (locus YEL037C, strain rad23, stronger effect = lower value): 0.465 (active); normalized growth (locus YEL061C, strain CIN8 (second series), stronger effect = lower value): 0.592 (active); normalized growth (locus YEL061C, strain CIN8, stronger effect = lower value): 0.984 (inactive); normalized growth (locus YER015W, strain faa2, stronger effect = lower value): 0.455 (active); normalized growth (locus YER016W, strain bim1, stronger effect = lower value): 0.81 (active); normalized growth (locus YER110C, stronger effect = lower value): 0.987 (inactive); normalized growth (locus YER111C, strain swi4, stronger effect = lower value): 0.71 (active); normalized growth (locus YER155C, strain BEM2 (second series), stronger effect = lower value): 0.602 (active); normalized growth (locus YER155C, strain BEM2, stronger effect = lower value): 0.999 (inactive); normalized growth (locus YER167W, strain BCK2, stronger effect = lower value): 0.99 (inactive); normalized growth (locus YFR010W, strain ubp6, stronger effect = lower value): 0.291 (active); normalized growth (locus YGL078C, strain dbp3, stronger effect = lower value): 0.991 (inactive); normalized growth (locus YGL086W, strain mad1, stronger effect = lower value): 1.04 (inactive); normalized growth (locus YGL167C, strain pmr1, stronger effect = lower value): 0.834 (active); normalized growth (locus YGL173C, strain kem1, stronger effect = lower value): 0.271 (active); normalized growth (locus YGL227W, strain vid30, stronger effect = lower value): 0.771 (active); normalized growth (locus YGL240W, strain doc1, stronger effect = lower value): 0.643 (active); normalized growth (locus YGL248W, strain PDE1, stronger effect = lower value): 0.986 (inactive); normalized growth (locus YGL253W, strain hxk2, stronger effect = lower value): 0.356 (active); normalized growth (locus YGR078C, strain PAC10, stronger effect = lower value): 0.991 (inactive); normalized growth (locus YGR135W, strain pre9, stronger effect = lower value): 0.977 (inactive); normalized growth (locus YGR229C, strain SMI1, stronger effect = lower value): 0.998 (inactive); normalized growth (locus YGR252W, strain gcn5, stronger effect = lower value): 0.947 (inactive); normalized growth (locus YHR013C, strain ard1, stronger effect = lower value): 0.219 (active); normalized growth (locus YHR027C, strain rpn1, stronger effect = lower value): 0.268 (active); normalized growth (locus YHR030C, strain SLT2, stronger effect = lower value): 0.991 (inactive) and 0.591 (active); normalized growth (locus YHR079C, strain IRE1 (second series), stronger effect = lower value): 0.993 (inactive); normalized growth (locus YHR079C, strain IRE1, stronger effect = lower value): 0.812 (active); normalized growth (locus YHR094C, strain hxt1, stronger effect = lower value): 0.975 (inactive); normalized growth (locus YHR129C, strain ARP1, stronger effect = lower value): 0.982 (inactive); normalized growth (locus YHR142W, strain chs7, stronger effect = lower value): 0.294 (active); normalized growth (locus YHR200W, strain rpn10, stronger effect = lower value): 0.992 (inactive); normalized growth (locus YIL066C, strain RNR3, stronger effect = lower value): 0.978 (inactive); normalized growth (locus YIL073C, strain SPO22, stronger effect = lower value): 0.996 (inactive); normalized growth (locus YIL125W, strain kgd1, stronger effect = lower value): 0.999 (inactive); normalized growth (locus YIR030C, strain dcg1, stronger effect = lower value): 0.998 (inactive); normalized growth (locus YJL092W, strain hpr5, stronger effect = lower value): 0.545 (active); normalized growth (locus YJL095W, strain BCK1 (second series), stronger effect = lower value): 0.453 (active); normalized growth (locus YJL095W, strain BCK1, stronger effect = lower value): 0.983 (inactive) and 0.617 (active); normalized growth (locus YJL115W, strain asf1, stronger effect = lower value): 0.616 (active); normalized growth (locus YJL129C, strain trk1, stronger effect = lower value): 0.77 (active); normalized growth (locus YJL134W, strain LCB3, stronger effect = lower value): 0.986 (inactive); normalized growth (locus YJL154C, strain vps35, stronger effect = lower value): 0.752 (active); normalized growth (locus YJL164C, strain tpk1, stronger effect = lower value): 0.333 (active); normalized growth (locus YJL166W, strain qcr8, stronger effect = lower value): 0.355 (active); normalized growth (locus YJL168C, strain set2, stronger effect = lower value): 0.994 (inactive); normalized growth (locus YJL187C, strain SWE1 (second series), stronger effect = lower value): 1.01 (inactive)
